# Measurements: PubChem BioAssay (NCATS)
# Where “and” joins values, the source holds several entries; their conditions need not be identical. Identical values can stand only once. Inconclusive results are not listed. Entries that show only a call come without a potency. Calls of active or inactive are those of the source. Calls follow the shape of the full dose curve.
# Key:
# [1] = Cytotoxicity counterscreen for inhibitors of SARS-CoV-2 cell entry (AID 1645845); also: nearly all actives have a fitted effect of over 50% in size
# Method in brief: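 HEK293-ACE2 cells (Expi293F stably expressing human ACE2) seeded overnight, then compound for 1 h plus 48 h at 37C. Viability as ATP content by luminescence; normalized to wells with cells and media-only wells.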
# [2] = Primary qHTS to identify inhibitors of SARS-CoV-2 cell entry (AID 1645846); conditions: activity change, negative = inhibition: at 57.1 µM (top of the series) unless noted; also: nearly all actives have a fitted effect of over 45% in size
# Method in brief: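 Luminescence readout (Bright-Glo luciferase) 48 h after pseudoparticle addition. HEK293-ACE2 cells, 1500/well; compound pre-incubation 1 h; Normalized to spike PP and bald PP.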
# Potency is read from the fitted curve at half-maximal effect.
Structure (SMILES),Potency [1],"activity change, negative = inhibition [2]",Potency [2],"activity change, negative = cytotoxicity [1]"
NC(=O)c1ccc(N(C(N)=O)c2c(F)cccc2F)nc1-c1ccc(F)cc1F,inactive,-20.8%,–,–
C[C@H](NC(=O)Cc1cc(F)cc(F)c1)C(=O)N[C@@H]1C(=O)N(C)c2ccccc2-c2ccccc21,inactive,3.07%,–,–
CC1(C)CCC(c2ccc(Cl)cc2)=C(CN2CCN(c3ccc(C(=O)NS(=O)(=O)c4ccc(N[C@H](CCN5CCOCC5)CSc5ccccc5)c(S(=O)(=O)C(F)(F)F)c4)cc3)CC2)C1,inactive,–,inactive,–
CS(=O)(=O)Oc1ccc2c(NC(N)=O)c(C(=O)c3ccc(Cl)cc3Cl)oc2c1,inactive,–,inactive,–
CCOC(=O)c1c(C(C#N)=CN)c2ccc(Cl)c(Cl)c2n1C,inactive,-10.2%,–,–
Nc1ccccc1NC(=O)c1ccc(CNC(=O)OCc2cccnc2)cc1,inactive,–,inactive,–
CC(C)(C)NCC(O)c1ccc(O)c(CO)c1 (configuration not stated),inactive,–,inactive,–
Cc1cccc(-c2nn(C(=S)Nc3ccccc3)cc2-c2ccnc3ccccc23)n1,inactive,–,inactive,–
CC(C)(Sc1ccc(CCN(CCCCC2CCCCC2)C(=O)NC2CCCCC2)cc1)C(=O)O,inactive,4.91%,–,–
COc1cccc(OC)c1-c1cc(C(=O)NC2(C(=O)O)C3CC4CC(C3)CC2C4)nn1-c1ccnc2cc(Cl)ccc12 (configuration not stated),inactive,–,inactive,–
CC(C)[C@H](CO)Nc1nc(Nc2ccc(C(=O)O)c(Cl)c2)c2ncn(C(C)C)c2n1,inactive,-17.7%,–,–
Cc1nnc(C(C)C)n1C1CC2CCC(C1)N2CC[C@H](NC(=O)C1CCC(F)(F)CC1)c1ccccc1 (some centres not stated),inactive,2.02% and -27.6%,–,–
CC(=O)Oc1ccccc1C(=O)O,inactive,–,inactive,–
NC(CO)C(=O)NNCc1ccc(O)c(O)c1O (configuration not stated),inactive,–,inactive,–
c1ccc(-c2nn3c(c2-c2ccnc4cc(OCCN5CCOCC5)ccc24)CCC3)nc1,inactive,3.16%,–,–
CS(=O)(=O)Nc1ccc([N+](=O)[O-])cc1Oc1ccccc1,inactive,-13.1% and -8.45%,–,–
C[C@@H](Oc1cc(-c2cnn(C3CCNCC3)c2)cnc1N)c1c(Cl)ccc(F)c1Cl,25.1 µM (active),–,11.2 µM (active),–
Nc1nc2c(ncn2CCC(CO)CO)c(=O)[nH]1,inactive,-17.9%,–,–
CC(C)(C)C(O)/C=C/c1ccc2c(c1)OCO2 (configuration not stated),inactive,-17.5%,–,–
CC(=O)Nc1ccc(O)cc1,inactive,-27.9%,–,–
CC(C)OC(=O)C1=CN(C(=O)c2ccc(F)c(F)c2)CC(C)(C)c2c1[nH]c1ccccc21,inactive,-3.59%,–,–

Structure (SMILES),Potency [1],"activity change, negative = inhibition [2]",Potency [2],"activity change, negative = cytotoxicity [1]"
CC1(C)Cc2c(-c3ccccc3)c(-c3ccc(Cl)cc3)c(CC(=O)O)n2C1,inactive,-28.3%,–,–
Clc1ccc2ncc(-c3cccc(NC4CNC4)n3)n2c1,inactive,-15.1%,–,–
Cn1cc(-c2ccc3nnc(Sc4ccc5ncccc5c4)n3n2)cn1,inactive,–,inactive,–
O=C(O)c1ccccn1,inactive,-3.73%,–,–
Cn1c2cc(S(C)=O)sc2c2cnn(Cc3cccc(N)c3)c(=O)c21 (configuration not stated),inactive,-23.3%,–,–
CN(C(=O)C(Cl)Cl)c1ccc(OC(=O)c2ccco2)cc1,inactive,–,inactive,–
CN1CCN(c2c(F)cc3c(=O)c(C(=O)O)cn4c3c2OCN4C)CC1,inactive,–,inactive,–
C/C(=C1\CCOC(=O)S1)N(C=O)Cc1cnc(C)nc1N,inactive,–,inactive,–
O=C(O)c1ccc2cc(-c3ccc(O)c(C45CC6CC(CC(C6)C4)C5)c3)ccc2c1,3.16 µM (active),–,1.58 µM (active),–
Cc1cc(SCc2sc(-c3ccc(C(F)(F)F)cc3)nc2C)ccc1OCC(=O)O,inactive,–,inactive,–
COc1c(N2CCNC(C)C2)c(F)cc2c(=O)c(C(=O)O)cn(C3CC3)c12 (configuration not stated),inactive,-3.63% and -6.19%,–,–
Cn1c(NCCN(CCO)CCCc2ccc([N+](=O)[O-])cc2)cc(=O)n(C)c1=O,inactive,-16.7% and 1.27%,–,–
CCCCn1c(=O)n(Cc2ccccc2F)c(=O)c2[nH]c(Cc3ccc(NC(C)=O)cc3)nc21,inactive,–,inactive,–
c1ccc2c(CCNc3ccc(Nc4ccncc4)cc3)c[nH]c2c1,17.8 µM (active),–,8.91 µM (active),–
O=C(NCCCNc1nc(Nc2cccc(NC(=O)N3CCCC3)c2)ncc1I)c1cccs1,inactive,–,inactive,–
C1CCC(NC2CCCCC2)CC1,inactive,–,inactive,–
CCc1cc(Nc2nccc(-c3c(-c4ccc(OC)c(C(=O)Nc5c(F)cccc5F)c4)nc4ccccn34)n2)c(OC)cc1N1CCC(N2CCN(S(C)(=O)=O)CC2)CC1,inactive,–,inactive,–
Fc1ccc(Cl)cc1-c1nc(Nc2ccncc2)c2nccnc2n1,inactive,-13.6%,–,–
COc1cc2c(Oc3ccc(NC(=O)C4(C(=O)Nc5ccc(F)cc5)CC4)cc3F)ccnc2cc1OCCCN1CCOCC1,31.6 µM (active),–,8.91 µM (active),–
CNC(=O)c1ccc(N2C(=S)N(c3ccc(C#N)c(C(F)(F)F)c3)C(=O)C2(C)C)cc1F,inactive,–,22.4 µM (active),–
CCOC(=O)[C@@H](N)CCC(=O)N[C@@H](CSCc1ccccc1)C(=O)N[C@@H](C(=O)OCC)c1ccccc1,inactive,0.458%,–,–

Structure (SMILES),Potency [1],"activity change, negative = inhibition [2]",Potency [2],"activity change, negative = cytotoxicity [1]"
COCCNCCCn1c(C(=O)CF)c(-c2ccc(C)cc2)c2c(N)ncnc21,inactive,–,inactive,–
Cc1c(C)c2c(c(C)c1OC(=O)c1cccnc1)CC[C@@](C)(CCC[C@H](C)CCC[C@H](C)CCCC(C)C)O2,inactive,–,inactive,–
Cc1nc(N)sc1-c1ccnc(Nc2ccc(N3CCOCC3)cc2)n1,3.16 µM (active),–,3.16 µM (active),–
CC(C)c1ccc(Cn2ccc3c4c(N)nc(NC5CC5)nc4ccc32)cc1,2.51 µM (active),-96.8%,–,–
CCCOC(=O)c1ccc(O)cc1,inactive,–,inactive,–
Cc1ccc(C(=O)Nc2cccc(C(F)(F)F)c2)cc1-c1ccc2nc(NCCN3CCOCC3)ncc2c1,inactive,–,31.6 µM (active),–
COc1ccccc1[C@H](c1cccc2ccccc12)[C@@](C)(C#N)C(=O)N1CCC(c2cccc(C(F)(F)F)c2)CC1,inactive,-3.93%,–,–
CC(C)CCCC(C)CCCC(C)CCCCC(C)CCCC(C)CCCC(C)C (configuration not stated),inactive,-16.5%,–,–
[O-][n+]1cccc(/C(Cl)=N/OC[C@@H](O)CN2CCCCC2)c1,inactive,–,inactive,–
CN1[C@@H]2CC[C@H]1CC(OC(=O)C(O)c1ccccc1)C2 (some centres not stated),inactive,-6.45%,–,–
C[C@@H](N)C(=O)O,inactive,-18.7%,–,–
CCCCCCCCCCCCCC(=O)OC(C)C,inactive,–,inactive,–
N#Cc1c(O)c2c(-c3ccc(-c4ccccc4O)cc3)csc2[nH]c1=O,inactive,3.57%,–,–
Cc1cnc(Nc2ccc(OCCN3CCCC3)cc2)nc1Nc1cccc(S(=O)(=O)NC(C)(C)C)c1,25.1 µM (active),–,22.4 µM (active),–
CCOc1cc(NC(C)=O)ccc1C(=O)OC,inactive,–,inactive,–
CC(C)c1ccccc1Cc1cc(C(=O)Nc2ccc(S(=O)(=O)c3ccccc3C(C)(C)C)cc2)c(O)c(O)c1O,inactive,–,inactive,–
CN[C@@H](C)C(=O)N[C@H]1CCCC[C@H]2CC[C@@H](C(=O)N[C@@H](c3ccccc3)c3cn(CCCCc4ccc(CCCCn5cc([C@@H](NC(=O)[C@@H]6CC[C@@H]7CCCC[C@H](NC(=O)[C@H](C)NC)C(=O)N76)c6ccccc6)nn5)cc4)nn3)N2C1=O,inactive,-12%,–,–
CC[N+](C)(CC)CCOC(=O)C(O)(c1ccccc1)C1CCCCC1 (configuration not stated),inactive,–,inactive,–
CC1=NN(c2ccccc2)C(=O)C1,inactive,0.769% and -7.18%,–,–
CC(=O)Oc1cccc(C)c1,inactive,0.724%,–,–
CCCCC(CC)COC(=O)c1ccc(N(C)C)cc1 (configuration not stated),inactive,4.94%,–,–

Structure (SMILES),Potency [1],"activity change, negative = inhibition [2]",Potency [2],"activity change, negative = cytotoxicity [1]"
COc1cc2c(cc1OC)CN(CCc1ccc(NC(=O)c3cccc4c(=O)c5cccc(OC)c5[nH]c34)cc1)CC2,inactive,-26.4%,–,–
CCC(C)(Oc1ccc(C2(c3ccc(OC(C)(CC)C(=O)O)cc3)CCCCC2)cc1)C(=O)O (configuration not stated),inactive,–,inactive,–
CC1=C(/C=C/C(C)=C/C=C/C(C)=C/C(=O)O)C(C)(C)CCC1,inactive,–,inactive,–
Fc1cc(-c2cccc3ncc(-c4cnn(C5CCNCC5)c4)nc23)cc(F)c1CN1CCOCC1,31.6 µM (active),–,12.6 µM (active),–
O=C(O)CC(O)C(=O)O (configuration not stated),inactive,–,inactive,–
CC(=O)OCC(=O)[C@@]1(O)[C@H](C)C[C@H]2[C@@H]3C=C(C)C4=Cc5c(cnn5-c5ccccc5)C[C@]4(C)[C@@H]3[C@@H](O)C[C@@]21C,inactive,–,inactive,–
COc1cc2ncnc(-n3nc(-c4ccccn4)nc3N)c2cc1OC,inactive,-6.12%,–,–
COc1ccc(CC2SC(=O)NC2=O)cc1C(=O)NCc1ccc(C(F)(F)F)cc1 (configuration not stated),inactive,-1.76%,–,–
O=C(Nc1ccc(OC(F)(F)F)cc1)c1sccc1NCc1ccnc2ccccc12,inactive,-18%,–,–
Clc1ccccc1CN1CCc2sccc2C1,inactive,–,inactive,–
COc1ccc2c3n(c(=NC(=O)c4cccnc4)nc2c1OC)CCN3,–,-3.67% [at 5.25 µM],–,3.4% [at 5.25 µM] (inactive)
CC1(O)CC(c2nc(-c3ccc4ccc(-c5ccccc5)nc4c3)c3c(N)nccn23)C1 (configuration not stated),inactive,-23.9%,–,–
CCCCCCCCCCCCCC(=O)N[C@H](CO)[C@H](O)c1ccc([N+](=O)[O-])cc1,inactive,–,inactive,–
COc1nc(C)cnc1NS(=O)(=O)c1cccnc1-c1ccc(-c2nnco2)cc1,inactive,–,inactive,–
O=C(O)[C@@H](c1ccc(OCc2ccc3ccccc3n2)cc1)C1CCCC1,inactive,-23.5%,–,–
Cc1ccccc1-n1c(Cn2ncc3c(N)ncnc32)nc2cccc(C)c2c1=O,inactive,-50.6%,–,–
O=C(Nc1cc(Cl)cc2c1[nH]c1cnccc12)c1cccnc1,inactive,-24.6% [at 27.1 µM],–,–
CCN(c1ccccc1)c1cc(NC)[n+](C)c(C)n1,inactive,3.72%,–,–
